Experimental data reported in PubChem BioAssay (NCI).
The panel holds about 83,000 compounds, 20% with a hit somewhere; the sample as a whole holds those more often.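 Note: values are percent growth. 100 is the growth of untreated cells, values between 100 and 0 indicate rising inhibition; between -100 and 0 indicates cell death.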 Calls of active or inactive are those of the source. Rule for the calls: active = growth percent below 10; inactive = the rest.

How the values were obtained:
Assay in all cases: NCI-60 one-dose screen, 48 h (100 = growth as untreated, 0 = no growth, -100 = all killed)
Conditions in all cases: 10 µM unless noted
SR leukemia = tested on: SR leukemia
RPMI-8226 leukemia = tested on: RPMI-8226 leukemia
OVCAR-8 ovarian = tested on: OVCAR-8 ovarian
OVCAR-5 ovarian = tested on: OVCAR-5 ovarian
OVCAR-4 ovarian = tested on: OVCAR-4 ovarian
SK-OV-3 ovarian = tested on: SK-OV-3 ovarian
IGROV1 ovarian = tested on: IGROV1 ovarian
OVCAR-3 ovarian = tested on: OVCAR-3 ovarian
HS 578T breast = tested on: HS 578T breast
T-47D breast = tested on: T-47D breast
BT-549 breast = tested on: BT-549 breast
MDA-MB-435 melanoma = tested on: MDA-MB-435 melanoma
SW-620 colon = tested on: SW-620 colon
MCF7 breast = tested on: MCF7 breast
HCT-116 colon = tested on: HCT-116 colon
HCC-2998 colon = tested on: HCC-2998 colon
KM12 colon = tested on: KM12 colon
NCI/ADR-RES ovarian = tested on: NCI/ADR-RES ovarian

Measured: growth

Cc1csc(/N=C(N)/N=C(\N)c2cccc(Br)c2)n1
inactive: SR leukemia 66.9% | RPMI-8226 leukemia 102% | OVCAR-8 ovarian 96.5% | OVCAR-5 ovarian 102% | OVCAR-4 ovarian 95.5% | SK-OV-3 ovarian 91.5% | IGROV1 ovarian 81.4% | OVCAR-3 ovarian 107% | HS 578T breast 95.1% | T-47D breast 74.3% | BT-549 breast 92.6% | MDA-MB-435 melanoma 46.2% | SW-620 colon 84.4% | MCF7 breast 73.3% | HCT-116 colon 88.8% | HCC-2998 colon 97% | KM12 colon 73.2%

O=C1[C@@H]2Cc3c([nH]c4ccccc34)[C@H](c3ccc(Br)cc3)N2C(=O)CN1C1CCN(Cc2c(Cl)cccc2Cl)CC1
inactive: SR leukemia 91.7% | RPMI-8226 leukemia 79.9% | OVCAR-8 ovarian 94.6% | OVCAR-5 ovarian 99.4% | OVCAR-4 ovarian 86.2% | SK-OV-3 ovarian 86.7% | IGROV1 ovarian 84.7% | HS 578T breast 90.1% | NCI/ADR-RES ovarian 90.9% | T-47D breast 88.5% | BT-549 breast 110% | MDA-MB-435 melanoma 100% | SW-620 colon 92.7% | MCF7 breast 68.3% | HCT-116 colon 78.8% | HCC-2998 colon 101%

CC(C)C(/C=C/c1[nH]ncc1-c1cc(Cl)ccc1O)N1CCOCC1 (stereo not drawn)
inactive: SR leukemia 87.9% | RPMI-8226 leukemia 94.5% | OVCAR-8 ovarian 91.9% | OVCAR-5 ovarian 99.4% | OVCAR-4 ovarian 94.3% | SK-OV-3 ovarian 92.8% | IGROV1 ovarian 88.6% | HS 578T breast 83.8% | NCI/ADR-RES ovarian 88.1% | T-47D breast 94.9% | BT-549 breast 90% | MDA-MB-435 melanoma 95.8% | SW-620 colon 98.4% | MCF7 breast 76.8% | HCT-116 colon 89.3% | HCC-2998 colon 104% | KM12 colon 99.6%

COc1cc(-c2nc(-c3ccccc3)[nH]c2-c2ccnc(NCCCNS(=O)(=O)c3ccc(C)cc3)n2)ccc1F
inactive: SR leukemia 89.4% | RPMI-8226 leukemia 54% | OVCAR-8 ovarian 83.8% | OVCAR-5 ovarian 119% | OVCAR-4 ovarian 108% | SK-OV-3 ovarian 148% | IGROV1 ovarian 95.2% | OVCAR-3 ovarian 119% | HS 578T breast 107% | T-47D breast 57.3% | BT-549 breast 119% | MDA-MB-435 melanoma 68.5% | SW-620 colon 108% | MCF7 breast 65.4% | HCT-116 colon 72.3% | HCC-2998 colon 153% | KM12 colon 90.1%

C#CCN(C)CCCOc1ccc(NC(=O)CCCCCCC(=O)NO)cc1Cl
inactive: SR leukemia 13.7% | OVCAR-8 ovarian 17.7% | OVCAR-5 ovarian 12.8% | OVCAR-4 ovarian 41.9% | SK-OV-3 ovarian 18.2% | IGROV1 ovarian 17% | OVCAR-3 ovarian 27.8% | HS 578T breast 19.7% | BT-549 breast 44.9% | SW-620 colon 11.7% | MCF7 breast 13.4% | HCC-2998 colon 12.9%
active: RPMI-8226 leukemia 0.211% | T-47D breast -2.41% | MDA-MB-435 melanoma -0.594% | HCT-116 colon 2.96%

COc1ccc(C(C)=C(c2ccc(OCCN3CCCCCC3)cc2)c2ccc(OCCN3CCCCCC3)cc2)cc1
active: SR leukemia -12.1% | RPMI-8226 leukemia -44.9% | OVCAR-8 ovarian 0.8% | OVCAR-4 ovarian -66.7% | IGROV1 ovarian -67.9% | OVCAR-3 ovarian -47.2% | HS 578T breast -52.1% | T-47D breast -32.2% | MDA-MB-435 melanoma -83.7% | SW-620 colon -50.4% | MCF7 breast -72.4% | HCT-116 colon -93% | HCC-2998 colon -79.3% | KM12 colon -24.8%
inactive: OVCAR-5 ovarian 22.9% | SK-OV-3 ovarian 72.9% | BT-549 breast 13.2%

COc1cc2oc(-c3cccc(NC(=O)c4cccc([N+](=O)[O-])c4)c3)cc(=O)c2c(OC)c1OC
inactive: SR leukemia 55.2% | RPMI-8226 leukemia 48.8% | OVCAR-5 ovarian 72.1% | OVCAR-4 ovarian 37.6% | SK-OV-3 ovarian 85.9% | IGROV1 ovarian 64.6% | OVCAR-3 ovarian 59% | T-47D breast 54.3% | BT-549 breast 59.8% | MDA-MB-435 melanoma 53.3% | SW-620 colon 70.9% | MCF7 breast 42.9% | HCT-116 colon 33.5% | HCC-2998 colon 93.6% | KM12 colon 76.4%
active: OVCAR-8 ovarian 6.56% | HS 578T breast -10.3%

O=C(CSc1nc2ccccc2c(=O)n1CCc1ccccc1)Nc1ccc(S(=O)(=O)Nc2ccc(Cl)nn2)cc1
inactive: SR leukemia 95.9% | RPMI-8226 leukemia 102% | OVCAR-8 ovarian 92% | OVCAR-5 ovarian 95.8% | OVCAR-4 ovarian 93.1% | SK-OV-3 ovarian 94.1% | IGROV1 ovarian 95.6% | OVCAR-3 ovarian 98.8% | HS 578T breast 97.1% | T-47D breast 88.6% | BT-549 breast 98.9% | MDA-MB-435 melanoma 99.8% | SW-620 colon 91.3% | MCF7 breast 79.7% | HCT-116 colon 93.4% | HCC-2998 colon 102%

CC1=Cc2ccccc2OC12C=Cc1ccccc1O2 (stereo not drawn)
inactive: SR leukemia 103% | RPMI-8226 leukemia 104% | OVCAR-8 ovarian 103% | OVCAR-5 ovarian 102% | OVCAR-4 ovarian 105% | SK-OV-3 ovarian 102% | IGROV1 ovarian 69.1% | HS 578T breast 106% | NCI/ADR-RES ovarian 98.6% | T-47D breast 81.8% | BT-549 breast 106% | MDA-MB-435 melanoma 105% | SW-620 colon 101% | MCF7 breast 82.6% | HCT-116 colon 99.3% | HCC-2998 colon 99.9% | KM12 colon 97.6%

CCOC(=O)c1c(N)c(C#N)cn1Cc1ccc(Cl)cc1Cl
inactive: SR leukemia 26.2% | RPMI-8226 leukemia 83% | OVCAR-8 ovarian 94.4% | OVCAR-5 ovarian 85.5% | OVCAR-4 ovarian 79.3% | SK-OV-3 ovarian 101% | IGROV1 ovarian 63.3% | HS 578T breast 73.4% | NCI/ADR-RES ovarian 61.5% | T-47D breast 78.3% | BT-549 breast 81.8% | SW-620 colon 44.9% | MCF7 breast 59.2% | HCT-116 colon 64% | HCC-2998 colon 73% | KM12 colon 60.1%
active: MDA-MB-435 melanoma -7.54%

CCCCCc1ccc(S(=O)(=O)Nc2cc(-c3csc(N)n3)ccc2OC)cc1
inactive: SR leukemia 98.9% | RPMI-8226 leukemia 78.2% | OVCAR-8 ovarian 95.9% | OVCAR-5 ovarian 110% | OVCAR-4 ovarian 100% | SK-OV-3 ovarian 127% | IGROV1 ovarian 84.5% | HS 578T breast 97.1% | NCI/ADR-RES ovarian 88% | T-47D breast 83% | BT-549 breast 102% | MDA-MB-435 melanoma 107% | SW-620 colon 110% | MCF7 breast 66.1% | HCT-116 colon 95.1% | HCC-2998 colon 111% | KM12 colon 99.6%

O=C(/C=C/c1ccc(Cl)c(Cl)c1)Nc1ncc(Cc2ccc(Cl)c(Cl)c2)s1
inactive: SR leukemia 38% | RPMI-8226 leukemia 81.2% | OVCAR-8 ovarian 44% | OVCAR-5 ovarian 59.6% | OVCAR-4 ovarian 34% | SK-OV-3 ovarian 77.1% | IGROV1 ovarian 60.6% | HS 578T breast 76.4% | NCI/ADR-RES ovarian 52.8% | T-47D breast 24.6% | BT-549 breast 47.4% | MDA-MB-435 melanoma 26.9% | SW-620 colon 33.3% | MCF7 breast 28.7% | HCT-116 colon 26.6% | HCC-2998 colon 41.2% | KM12 colon 13.3%

CCC1=Cc2c(OC)cccc2OC12C=Cc1c(OC)cccc1O2 (stereo not drawn)
active: NCI/ADR-RES ovarian -24.2% | MDA-MB-435 melanoma -18.8% | HCT-116 colon 8.84% | HCC-2998 colon 2.34%
inactive: SR leukemia 15.2% | RPMI-8226 leukemia 25.2% | OVCAR-8 ovarian 24.3% | OVCAR-5 ovarian 36.5% | OVCAR-4 ovarian 76.7% | SK-OV-3 ovarian 56.5% | IGROV1 ovarian 29.8% | HS 578T breast 28.4% | T-47D breast 46.8% | BT-549 breast 46.6% | SW-620 colon 30% | MCF7 breast 10.8% | KM12 colon 12.4%

NC(=O)c1ncn2c(=O)n(CCF)nnc12
inactive: SR leukemia 35.3% | RPMI-8226 leukemia 44% | OVCAR-8 ovarian 38.3% | OVCAR-5 ovarian 85.1% | OVCAR-4 ovarian 58% | SK-OV-3 ovarian 17.3% | IGROV1 ovarian 70.3% | HS 578T breast 103% | NCI/ADR-RES ovarian 50.6% | T-47D breast 88.8% | BT-549 breast 110% | MDA-MB-435 melanoma 82.4% | SW-620 colon 40.4% | MCF7 breast 57.8% | HCT-116 colon 47.4% | HCC-2998 colon 56.4% | KM12 colon 83.5%

O=C(CCl)Nc1ccc(NC(=O)c2cc(Cl)ccc2O)c(Cl)c1
active: IGROV1 ovarian -45.3%
inactive: SR leukemia 21.3% | RPMI-8226 leukemia 49.8% | OVCAR-8 ovarian 48.6% | OVCAR-5 ovarian 121% | OVCAR-4 ovarian 83% | SK-OV-3 ovarian 90.9% | HS 578T breast 86.9% | NCI/ADR-RES ovarian 56.7% | T-47D breast 81.3% | BT-549 breast 65.8% | MDA-MB-435 melanoma 66% | SW-620 colon 35.2% | MCF7 breast 29.1% | HCT-116 colon 39% | HCC-2998 colon 105% | KM12 colon 75.8%

N#C/C(=C\c1cccc2c1OCO2)C(=O)Nc1sc2c(c1C#N)CCCC2
inactive: SR leukemia 90.3% | RPMI-8226 leukemia 101% | OVCAR-8 ovarian 105% | OVCAR-5 ovarian 101% | OVCAR-4 ovarian 108% | SK-OV-3 ovarian 98.5% | IGROV1 ovarian 100% | HS 578T breast 102% | NCI/ADR-RES ovarian 106% | T-47D breast 93.8% | BT-549 breast 107% | MDA-MB-435 melanoma 103% | SW-620 colon 106% | MCF7 breast 97.6% | HCT-116 colon 98.4% | HCC-2998 colon 120% | KM12 colon 103%

COc1ccccc1N1CCN(C2=C(Cl)C(=O)c3ncccc3C2=O)CC1
inactive: SR leukemia 12.4% | RPMI-8226 leukemia 79.4% | OVCAR-8 ovarian 90.5% | OVCAR-5 ovarian 114% | OVCAR-4 ovarian 85.7% | SK-OV-3 ovarian 90.5% | IGROV1 ovarian 86.3% | HS 578T breast 87.2% | NCI/ADR-RES ovarian 81.7% | T-47D breast 19.3% | BT-549 breast 119% | MDA-MB-435 melanoma 57.7% | SW-620 colon 43.8% | MCF7 breast 36.9% | HCT-116 colon 27.1% | HCC-2998 colon 108% | KM12 colon 90.7%

O=C(O)c1ccc(-n2c(=O)n(-c3cccc(C(F)(F)F)c3)c(=O)c3cc(-c4ccc(F)cc4F)ccc32)cc1
active: SR leukemia 8.91% | RPMI-8226 leukemia -7.92% | SK-OV-3 ovarian 2.5% | HS 578T breast -4.81% | NCI/ADR-RES ovarian 3.12% | T-47D breast -5.81% | BT-549 breast -3.47% | MDA-MB-435 melanoma 5.93% | MCF7 breast 1.46% | HCT-116 colon 4.2% | KM12 colon 4.47%
inactive: OVCAR-8 ovarian 13.9% | OVCAR-5 ovarian 24.8% | OVCAR-4 ovarian 31.2% | IGROV1 ovarian 17.8% | SW-620 colon 15.5% | HCC-2998 colon 13.4%
